Laboratory results reported in PubChem BioAssay (EPA / NIEHS).
The source made the active and inactive calls. The calls were made as follows: active = hit-call score of the fitted dose curve at least 0.9, where 1 is the maximum; inactive = score below 0.9.

Test: ATG_TA_CIS: Attagene CIS-FACTORIAL HepG2 Assay for human TA Basal Promoter (AID 2282964)
Conditions: HepG2 Attagene CIS-factorial TA basal promoter reporter; actives raise or lower the signal
In short: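 HepG2 cells transiently transfected with multiple reporter units under cis promoter elements, reporting endogenous transcription factor activity; this endpoint tracks the TA basal promoter as background control. Reporter mRNA after 24 h dosing measured by RT-PCR/capillary electrophoresis; bidirectional fits versus DMSO.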

outcome, inactive:
c1ccc2occc2c1
CN(C)CCCN1c2ccccc2Sc2ccc(Cl)cc21
O=C1CCCCC1
Cc1ccc(C(C)(C)C)c(O)c1
Nc1nc(=S)c2[nH]cnc2[nH]1
CO[C@@H]1COCC[C@@H]1N[C@@H]1CC[C@@](C(=O)N2CCc3ncc(C(F)(F)F)cc3C2)(C(C)C)C1
CCCCCCCCCCCCCCCCO
CC(=O)OC1CC(C)OC(C)O1 (centres undefined)
CC1(C)C(=O)NC(=O)N1CO
Cn1cnc2c1c(=O)[nH]c(=O)n2C
CC(C)(O)c1ccc(CNC(=O)c2cccnc2Oc2ccc(F)cc2)cc1
CCCC(=O)O
O=C(O)c1cccnc1
COC(=O)CCC(=O)OC
C#CC(O)C(CC)CCCC (centres undefined)
NCCOCCOCCN
NC=O
O=C(O)c1[nH]n(-c2ccc(S(=O)(=O)O)cc2)c(=O)c1N=Nc1ccc(S(=O)(=O)O)cc1
Nc1nc(Cl)nc2c1ncn2[C@H]1C[C@H](O)[C@@H](CO)O1
CCCCCCCCCCCCCCOS(=O)(=O)O
Cc1cn([C@H]2C=C[C@@H](CO)O2)c(=O)[nH]c1=O
Cc1c(C)c2c(c(C)c1O)CCC(C)(COc1ccc(CC3SC(=O)NC3=O)cc1)O2 (centres undefined)
CC1=C(C)S(=O)(=O)CCS1(=O)=O
O=C1O[C@H]([C@H](O)CO)C(O)=C1O
CCc1cc(C2=C(C(=O)O)N(c3ccccc3C(F)(F)F)S(=O)(=O)c3ccccc32)cc2c1OCO2
OCC(CO)n1cnc(-c2ccc(F)cc2)c1-c1ccnc(Oc2ccccc2)n1
CC(C)COC(=O)CCCCC(=O)OCC(C)C

AC50, active:
CC(C)OC(=O)C(C)(C)Oc1ccc(C(=O)c2ccc(Cl)cc2)cc1 22.6 µM
CCc1nc(N)nc(N)c1-c1ccc(Cl)cc1 100 µM

Test: ATG_TCF_b_cat_CIS: Attagene CIS-FACTORIAL HepG2 Assay for human T-Cell-Factor with beta-catenin (TCF/b-cat) (AID 2282965)
Conditions: HepG2 TCF/beta-catenin cis-reporter transcription, actives raise or lower the signal
In short: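 In this cis-format system, transfected HepG2 cells report endogenous transcription factor activity. Readout after 24 h exposure is reporter transcript abundance from RT-PCR and capillary electrophoresis, analysed for gain or loss of signal versus DMSO.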

outcome, inactive:
c1ccc2occc2c1
O=C1CCCCC1
CC(C)OC(=O)C(C)(C)Oc1ccc(C(=O)c2ccc(Cl)cc2)cc1
Nc1nc(=S)c2[nH]cnc2[nH]1
CO[C@@H]1COCC[C@@H]1N[C@@H]1CC[C@@](C(=O)N2CCc3ncc(C(F)(F)F)cc3C2)(C(C)C)C1
CC(=O)OC1CC(C)OC(C)O1 (centres undefined)
CC(C)(O)c1ccc(CNC(=O)c2cccnc2Oc2ccc(F)cc2)cc1
NCCOCCOCCN
NC=O
O=C(O)c1[nH]n(-c2ccc(S(=O)(=O)O)cc2)c(=O)c1N=Nc1ccc(S(=O)(=O)O)cc1
Nc1nc(Cl)nc2c1ncn2[C@H]1C[C@H](O)[C@@H](CO)O1
CCCCCCCCCCCCCCOS(=O)(=O)O
CC1=C(C)S(=O)(=O)CCS1(=O)=O

AC50, active:
C#CC(O)C(CC)CCCC (centres undefined) 67.9 µM
Cc1c(C)c2c(c(C)c1O)CCC(C)(COc1ccc(CC3SC(=O)NC3=O)cc1)O2 (centres undefined) 18.5 µM
